# Source: PubChem
# BAZ2B inh: qHTS Assay for Inhibitors of BAZ2B | AlphaScreen BAZ2B-H3K14Ac peptide displacement | actives 4.4% (n = 360,000) | AID 504333, 2011 | Potency, µM (highest dose often 114 µM), without a hit: at the highest dose activity change, negative = inhibition, hits mostly inhibitors; note: potency is the fitted concentration of half-maximal effect; % is set by controls: 0 for no effect and ±100 for the full control effect; nearly all actives have a fitted effect of over 60% in size
#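 AlphaScreen displacement: compounds (up to 110uM) incubated 30 min at room temperature with a preformed 50 nM BAZ2B/50 nM biotinylated H3K14Ac peptide complex in PBS pH 7.4 with Tween-20. Donor and acceptor beads at 10 ug/mL final added, 20 min light-protected before reading.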
# JMJD2A Tudor: qHTS Assay for Inhibitors of JMJD2A-Tudor Domain | Lysine-specific demethylase 4A (Homo sapiens), O75164 | AlphaScreen JMJD2A-Tudor / H3K4me3 peptide binding | Potency, µM (highest dose often 114 µM), inactives show top-dose activity change, negative = inhibition, usual class: inhibitors | actives 4.4% (n = 390,000); note: potency is the fitted concentration of half-maximal effect; % is set by controls: 0 for no effect and ±100 for the full control effect; nearly all actives have a fitted effect of over 50% in size
# Target sequence (O75164 whole entry, looked up, the tested form may be a part): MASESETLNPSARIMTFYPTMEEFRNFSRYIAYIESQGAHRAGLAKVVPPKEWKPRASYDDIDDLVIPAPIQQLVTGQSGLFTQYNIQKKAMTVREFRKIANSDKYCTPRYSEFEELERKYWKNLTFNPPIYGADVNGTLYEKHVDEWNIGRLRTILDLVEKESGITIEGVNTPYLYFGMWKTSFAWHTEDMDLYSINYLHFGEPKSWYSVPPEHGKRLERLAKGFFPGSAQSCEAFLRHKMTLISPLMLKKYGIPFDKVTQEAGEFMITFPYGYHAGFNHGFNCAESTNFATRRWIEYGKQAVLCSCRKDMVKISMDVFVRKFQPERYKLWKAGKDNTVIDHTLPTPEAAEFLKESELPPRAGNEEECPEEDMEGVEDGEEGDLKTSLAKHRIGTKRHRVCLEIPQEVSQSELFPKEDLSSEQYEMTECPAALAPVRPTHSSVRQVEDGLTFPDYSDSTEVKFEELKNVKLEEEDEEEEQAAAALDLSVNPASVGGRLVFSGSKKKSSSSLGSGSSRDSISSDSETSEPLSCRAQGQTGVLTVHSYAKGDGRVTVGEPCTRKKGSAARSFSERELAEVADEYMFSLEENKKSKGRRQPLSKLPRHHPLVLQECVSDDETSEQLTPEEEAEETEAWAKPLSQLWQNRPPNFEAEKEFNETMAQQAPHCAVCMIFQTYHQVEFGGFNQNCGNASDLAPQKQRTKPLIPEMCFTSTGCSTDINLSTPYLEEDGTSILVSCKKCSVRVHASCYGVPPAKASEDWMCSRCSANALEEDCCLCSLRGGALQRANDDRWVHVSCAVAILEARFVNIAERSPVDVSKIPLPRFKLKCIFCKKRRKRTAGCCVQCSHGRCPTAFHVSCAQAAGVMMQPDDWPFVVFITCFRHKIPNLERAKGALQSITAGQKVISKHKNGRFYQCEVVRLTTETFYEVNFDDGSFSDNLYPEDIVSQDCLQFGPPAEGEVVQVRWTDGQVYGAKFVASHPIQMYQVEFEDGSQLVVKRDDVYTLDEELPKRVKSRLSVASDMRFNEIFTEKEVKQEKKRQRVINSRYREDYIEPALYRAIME
# HP1b binding inh: HTS for Inhibitors of HP1-beta Chromodomain Interactions with Methylated Histone Tails; AlphaScreen HP1-beta / biotin-H3K9me3 peptide binding; AID 540317, 2011; Potency, µM (highest dose often 114 µM), for inactives: at the top dose activity change, negative = inhibition, hits mostly inhibitors; actives 0.56% (n = 390,000); note: potency is the fitted concentration of half-maximal effect; nearly all actives have a fitted effect of over 70% in size
#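 HP1-beta protein (50 nM final) preincubated 30 min at room temperature with biotinylated H3(1-18)K9me3 peptide (50 nM) in PBS pH 7.4, 0.01% Tween-20, then compound added for 30 min. AlphaScreen streptavidin donor/nickel chelate acceptor beads (10 ug/mL final), 30 min dark, luminescence read.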
# Six1-Eya2 inh: qHTS Assay for Inhibitors of the Six1/Eya2 Interaction | Homeobox protein SIX1 (Homo sapiens) + Protein phosphatase EYA2 (Homo sapiens), … | AlphaScreen GST-Six1/His-Eya2 binding, biochemical; active compounds read low | activity change, % (concentration not given with the values) | actives 0.56% (n = 360,000) | AID 651725, 2012; in the data active = activity change below about -65%; inconclusive = mostly about -30% to -63%; note: % is set by controls: 0 for no effect and ±100 for the full control effect
#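 GST-Six1 + His-Eya2 (5X stock: 250/500 nM); Tris pH 8.0, 300 mM NaCl, 0.05% BSA, 0.02% Tween 20; GSH donor/Ni acceptor beads; 1 h 37 °C dark; AlphaScreen readout.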
# CtBP-E1A blk: qHTS Assay for Inhibitors of the CtBP/E1A Interaction; CtBP / adenovirus E1A interaction (AlphaScreen); AlphaScreen GST-E1A/His-CtBP binding, 1536-well; active compounds read low; activity change, % (concentration not given with the values); actives 0.49% (n = 340,000); AID 651724, 2012; in the data active = activity change below about -65%; inconclusive = mostly about -30% to -63%; note: % is set by controls: 0 for no effect and ±100 for the full control effect
#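 Steps: dispense buffer (Tris pH 8.0, NaCl 300 mM, TCEP 1 mM, BSA, Tween 20); add 5X protein mix (GST-E1A, His-CtBP, 125 nM each); pin 23 nL compound; 2 h at 37 °C, dark; add 5X beads (50 ug/mL); 1 h; read.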
# G9a inh: qHTS Assay for Inhibitors of Histone Lysine Methyltransferase G9a; Histone-lysine N-methyltransferase EHMT2 (Homo sapiens), Q96KQ7; Potency, µM (highest dose often 102 µM), for the others: at the top dose activity, negative = inhibition, most hits filed as inhibitors; actives 8.8% (n = 350,000); G9a H3K9 monomethylation, AlphaScreen, 2 h; AID 504332, 2011; note: potency is the fitted concentration of half-maximal effect; % is set by controls: 0 for no effect and ±100 for the full control effect; nearly all actives have a fitted effect of over 75% in size
#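 Signal arises when biotinylated H3K9 peptide, once monomethylated, bridges streptavidin donor and antibody-captured acceptor beads. Enzyme at 20 nM was preincubated 15 min with test compounds; peptide 500 nM and SAM 20 uM then reacted for 2 h.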
# The depositor's hits bear a star; ? = inconclusive; . = no result shown; [ ] = remark or other dose. In the library only some 10% were active in any assay of this set; here they are far more common. Unless noted, calls come from the whole dose curve; as a rule, active = well fitted inhibition curve with a large enough effect; inconclusive = small, poorly fitted or top-dose-only effect; inactive = no such curve, though single readings can be large or run the other way.
SMILES,BAZ2B inh,JMJD2A Tudor,HP1b binding inh,Six1-Eya2 inh,CtBP-E1A blk,G9a inh
Nc1ccc(S(=O)(=O)c2cccc(N)c2)cc1,-3%,-15%,17%,-2,0,-2%[59 µM]
CCOc1sc2nc(C)n(CC(=O)Nc3cccc(C)c3)c(=O)c2c1C,-1%,-4%,25%,.,.,-32%[59 µM]
CN1CCc2nc(SCC(=O)Nc3cccc(F)c3)c(C#N)c(-c3cccs3)c2C1,50µM*,?,-21%,-14,?,.
CC(C)CCn1c(SCC(=O)Nc2ccccc2C(F)(F)F)nc2nccnc2c1=O,79µM*,-27%,12%,4,-1,6.3µM*
Cc1ccc(-n2nc3c(c2NC(=O)C(C)(C)C)CSC3)c(C)c1,-6%,-12%,?,0,0,40µM*
Cc1ccsc1/C=N/N1CCN(c2ccccn2)CC1,40µM*,63µM*,-35%,-24,-24,50µM*
COc1ccccc1NC(=O)c1sc2nc(C)c(C(=O)Nc3ccc(C)cc3C)c(-c3ccco3)c2c1N,0%,-9%,39%,.,.,-5%[59 µM]
Cc1ccc2[nH]c(C(=O)N/N=C/c3ccccc3O)c(C)c2c1,-10%,-21%,26%,2,.,14%
Oc1ccc2ccccc2c1CN1CCN(c2ccccc2F)CC1,10%,-6%,73%,-1,-3,28µM*
COc1ccc(C(C)=O)cc1CSc1nc(NCc2ccccc2)c2ccccc2n1,-26%,-24%,16%,.,.,-7%[59 µM]
Cc1ncc(CO)c2c1OC(C)(C)OC2,10%,-13%,20%,6,5,-2%
Cc1ccc(-n2cccc2C(=O)NS(=O)(=O)c2ccc(C)cc2)cc1,-34%,-18%,50%,-1,2,-37%
C=CCOc1cccc(C2/C(=C(/O)c3ccc4c(c3)CC(C)O4)C(=O)C(=O)N2CCN2CCOCC2)c1 (centres undefined),-22%[57.1 µM],-12%,11%,2,0,50µM*
Cc1ccc(OCCSc2nc3ccccc3n2CC(=O)N2CCCCC2)cc1C,-35%,-33%,-1%,.,.,13µM*
COc1ccc(/C=C(\NC(=O)c2ccc(C)cc2)C(=O)NCCCn2ccnc2)cc1,50µM*,-18%,23%,-4,-5,5%
CN1C2CCC1/C(=C\c1ccc(F)cc1)C(=O)/C2=C/c1ccc(F)cc1,-34%,-31%,2%,9,-5,-3%
CNCC(=O)NCC(=O)N[C@@H](Cc1ccccc1)C(=O)N[C@@H](CC(C)C)C(=O)O,.,.,.,.,.,9%[59 µM]
Cc1ccc(-c2nnc(Nc3ccccc3)c3ccccc23)cc1S(=O)(=O)N1CCN(C)CC1,-2%,-16%,6%,.,.,?
Cc1nc2ccc(S(=O)(=O)N3CCN(S(=O)(=O)c4c(F)cccc4F)CC3)cc2s1,.,-21%,.,.,.,.
CCCc1nnc(SCc2cc(=O)c3c(C)cc(C)cc3[nH]2)n1C,2%,-8%,17%[57 µM],.,.,2%[59 µM]
CCc1cccc(OCCCCNCCO)c1,56µM*,-24%[11.4 µM],11%,9,13,10µM*
COc1cccc(C2NC(=S)NC3=C2CCc2ccccc23)c1 (centres undefined),-6%,-12%,-3%,4,-9,7.9µM*
CCCNC(=O)c1nnsc1S(=O)(=O)c1ccc(Cl)cc1,-12%,-14%,16%,-7,-2,13µM*
O=C(NCN1CCc2ccccc2C1)c1cnccn1,15%,6.3µM*,10%,3,-10,22%[59 µM]
Cc1ccc(/C=C/c2nc3ccccc3s2)s1,215%,332%,469%,79,73,10%[2.33 µM]
SMILES,BAZ2B inh,JMJD2A Tudor,HP1b binding inh,Six1-Eya2 inh,CtBP-E1A blk,G9a inh
CC(=O)C1=C(c2ccccc2)NC(=O)NC1c1ccc2c(c1)OCO2 (centres undefined),-6%,-12%,9%,5,-17,.
CC1CN(C(=O)N[C@@H](Cc2ccccc2)C(=O)O)CC(C)O1 (some centres undefined),-7%,-2%,25%,0,-4,56µM*
O=c1cc(CO)oc(C(Nc2ccccn2)c2ccccc2F)c1O (centres undefined),.,22µM*,?,2,-22,.
COc1cccc(C=Nc2ccc(N3CCOCC3)cc2)c1O,-35%,-21%,13%,-2,.,?
Cn1nnnc1SCC(=O)c1ccc(Br)s1,0%,-16%,39%,5,2,.
Cc1cccc(N2CCN(C(=O)Cn3c(=O)c4cccn4c4ccc(F)cc43)CC2)c1C,-12%,-12%,24%,.,.,-24%[59 µM]
O=[N+]([O-])c1cc(Br)c(O)c(C=Nc2ccc(N3CCOCC3)cc2)c1,35µM*,-24%,7%,-6,-7,35µM*
Cc1ccc(S(=O)(=O)c2ccc(NN)cc2)cc1,-22%,-34%,-21%,9,4,8.9µM*
c1coc(CNC2CCCCC2)c1,?,7.1µM*,-42%,6,3,?
O=C1NCCN(Cc2cccc(Oc3ccccc3)c2)C1CC(=O)N1CCCCC1 (centres undefined),-25%,-30%,4%,-2,-8,.
Clc1nc(Cl)nc(N(c2ccccc2)c2ccccc2)n1,79µM*,25µM*,5%,8,-10,50µM*
O=C(Cn1cc(CN(Cc2ccccc2)Cc2ccccc2)nn1)Nc1cc(C(F)(F)F)ccc1Cl,.,-23%,.,.,.,.
Cc1ccc(C)n1NC(=O)c1ccco1,-1%,-15%,16%,5,-11,40µM*
Cc1ccc(OCc2nc(C#N)c(NCCc3ccccc3)o2)cc1,?,-31%,-19%,.,.,?
Cc1c(NC(=O)c2cc(-c3ccccc3)on2)c(=O)n(-c2ccccc2)n1C,8%,100µM*,-7%,0,5,12%[59 µM]
